Laboratory results from PubChem BioAssay AID1159580 (chemical genetic matrix, 2015).
About 2,000 (36%) of roughly 5,500 compounds were called active. Another 18% or so got no clear call; they are omitted. Cut-off read from the data, not from the text of the source: active = normalized growth mostly below about 0.91 (no sharp cut-off); inconclusive = no clear call, values can overlap the other calls; inactive = mostly above about 0.92. The list shows a part of the results.

Experiment: chemical genetic growth profiling, strain panel (AID 1159580);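 note: tested at 20 µM; growth read once vehicle control cultures reached saturation at 30 °C; 1 = growth at the plate median or of vehicle wells; lower values mean less growth of the strain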
Conditions: growth OD

Measured: normalized growth

COc1ccc2c(=O)ccoc2c1
inactive: S. cerevisiae deletion strains, locus YJR043C, strain POL32, hits give low values 1.01 | S. cerevisiae deletion strains, locus YJR075W, strain HOC1, hits give low values 1.04 | S. cerevisiae deletion strains, locus YKL009W, strain mrt4, hits give low values 0.99 | S. cerevisiae deletion strains, locus YKL068W, hits give low values 1.03 | S. cerevisiae deletion strains, locus YKL085W, strain MDH1 (second series), hits give low values 1.03 | S. cerevisiae deletion strains, locus YKL085W, strain MDH1, hits give low values 1.03 | S. cerevisiae deletion strains, locus YKL160W, strain elf1, hits give low values 1.02 | S. cerevisiae deletion strains, locus YKL190W, strain CNB1, hits give low values 1.02 | S. cerevisiae deletion strains, locus YKR001C, strain vps1, hits give low values 0.947 | S. cerevisiae deletion strains, locus YKR026C, strain gcn3, hits give low values 1.03 | S. cerevisiae deletion strains, locus YKR091W, strain srl3, hits give low values 1.02 | S. cerevisiae deletion strains, locus YLL001W, strain dnm1, hits give low values 1.02 | S. cerevisiae deletion strains, locus YLL026W, hits give low values 1.02 | S. cerevisiae deletion strains, locus YLL041C, strain sdh2, hits give low values 0.972 | S. cerevisiae deletion strains, locus YLR027C, strain aat2, hits give low values 1.02 | S. cerevisiae deletion strains, locus YLR039C, strain RIC1, hits give low values 1.01 | S. cerevisiae deletion strains, locus YLR058C, strain SHM2, hits give low values 1.02 | S. cerevisiae deletion strains, locus YLR102C, strain apc9, hits give low values 1.01 | S. cerevisiae deletion strains, locus YLR221C, strain rsa3, hits give low values 1.03 | S. cerevisiae deletion strains, locus YLR258W, strain gsy2, hits give low values 1.02 | S. cerevisiae deletion strains, locus YLR262C, strain YPT6 (second series), hits give low values 1.04 | S. cerevisiae deletion strains, locus YLR262C, strain YPT6, hits give low values 1.06 | S. cerevisiae deletion strains, locus YLR268W, strain sec22, hits give low values 0.987 | S. cerevisiae deletion strains, locus YLR320W, strain mms22, hits give low values 1.03 | S. cerevisiae deletion strains, locus YLR330W, strain CHS5, hits give low values 1.02 | S. cerevisiae deletion strains, locus YLR342W, strain FKS1 (second series), hits give low values 1.03 | S. cerevisiae deletion strains, locus YLR342W, strain FKS1, hits give low values 1.02 | S. cerevisiae deletion strains, locus YLR357W, strain rsc2, hits give low values 1.02 | S. cerevisiae deletion strains, locus YLR370C, strain arc18, hits give low values 1.02 | S. cerevisiae deletion strains, locus YLR371W, strain rom2, hits give low values 1.02 | S. cerevisiae deletion strains, locus YLR384C, strain iki3, hits give low values 1.02 | S. cerevisiae deletion strains, locus YLR418C, strain cdc73, hits give low values 0.979 | S. cerevisiae deletion strains, locus YML016C, strain PPZ1, hits give low values 1.01 | S. cerevisiae deletion strains, locus YML032C, strain rad52, hits give low values 0.993 | S. cerevisiae deletion strains, locus YML120C, strain ndi1, hits give low values 1.03 | S. cerevisiae deletion strains, locus YML124C, strain tub3, hits give low values 1.01 | S. cerevisiae deletion strains, locus YMR058W, strain fet3, hits give low values 1.02 | S. cerevisiae deletion strains, locus YMR078C, strain ctf18, hits give low values 1.01 | S. cerevisiae deletion strains, locus YMR125W, strain sto1, hits give low values 1.03 | S. cerevisiae deletion strains, locus YMR129W, hits give low values 1.02 | S. cerevisiae deletion strains, locus YMR205C, strain PFK2, hits give low values 1.03 | S. cerevisiae deletion strains, locus YMR223W, strain ubp8, hits give low values 0.986 | S. cerevisiae deletion strains, locus YMR231W, strain pep5, hits give low values 1.02 | S. cerevisiae deletion strains, locus YMR263W, strain SAP30, hits give low values 1.02 | S. cerevisiae deletion strains, locus YMR307W, strain GAS1, hits give low values 1.02 | S. cerevisiae deletion strains, locus YNL067W, strain RPL9B, hits give low values 1.01 | S. cerevisiae deletion strains, locus YNL071W, strain lat1, hits give low values 1.05 | S. cerevisiae deletion strains, locus YNL128W, strain TEP1, hits give low values 1.03 | S. cerevisiae deletion strains, locus YNL153C, strain GIM3, hits give low values 1.01 | S. cerevisiae deletion strains, locus YNL209W, strain ssb2, hits give low values 1.02 | S. cerevisiae deletion strains, locus YNL233W, strain BNI4, hits give low values 1.01 | S. cerevisiae deletion strains, locus YNL248C, strain rpa49, hits give low values 1.03 | S. cerevisiae deletion strains, locus YNL250W, strain rad50, hits give low values 1.05 | S. cerevisiae deletion strains, locus YNL271C, strain bni1, hits give low values 1 | S. cerevisiae deletion strains, locus YNL298W, strain CLA4, hits give low values 0.977 | S. cerevisiae deletion strains, locus YNL307C, strain MCK1, hits give low values 0.984 | S. cerevisiae deletion strains, locus YNL322C, strain KRE1 (second series), hits give low values 1.03 | S. cerevisiae deletion strains, locus YNL322C, strain KRE1, hits give low values 1.02 | S. cerevisiae deletion strains, locus YNR049C, strain mso1, hits give low values 1.02 | S. cerevisiae deletion strains, locus YNR052C, strain pop2, hits give low values 1 | S. cerevisiae deletion strains, locus YOL006C, strain TOP1, hits give low values 0.962 | S. cerevisiae deletion strains, locus YOL012C, strain htz1 0.848 | S. cerevisiae deletion strains, locus YOL147C, strain pex11, hits give low values 1.01 | S. cerevisiae deletion strains, locus YOR001W, strain rrp6, hits give low values 1.03 | S. cerevisiae deletion strains, locus YOR061W, strain CKA2, hits give low values 1.02 | S. cerevisiae deletion strains, locus YOR069W, strain VPS5, hits give low values 1.01 | S. cerevisiae deletion strains, locus YOR070C, strain gyp1, hits give low values 1.02 | S. cerevisiae deletion strains, locus YOR080W, strain dia2, hits give low values 1.01 | S. cerevisiae deletion strains, locus YOR083W, strain WHI5, hits give low values 1.02 | S. cerevisiae deletion strains, locus YOR106W, strain vam3, hits give low values 1.03 | S. cerevisiae deletion strains, locus YOR136W, strain idh2, hits give low values 1.01 | S. cerevisiae deletion strains, locus YOR144C, strain elg1, hits give low values 1 | S. cerevisiae deletion strains, locus YOR184W, strain ser1, hits give low values 0.988 | S. cerevisiae deletion strains, locus YOR265W, strain rbl2, hits give low values 1.01 | S. cerevisiae deletion strains, locus YOR270C, strain vph1, hits give low values 1.03 | S. cerevisiae deletion strains, locus YOR290C, strain snf2, hits give low values 1.04 | S. cerevisiae deletion strains, locus YOR316C, strain cot1, hits give low values 1.01 | S. cerevisiae deletion strains, locus YPL051W, strain arl3, hits give low values 1.02 | S. cerevisiae deletion strains, locus YPL055C, strain LGE1, hits give low values 1.04 | S. cerevisiae deletion strains, locus YPL078C, strain atp4, hits give low values 1.02 | S. cerevisiae deletion strains, locus YPL106C, strain sse1, hits give low values 1.01 | S. cerevisiae deletion strains, locus YPL240C, strain hsp82, hits give low values 1.03 | S. cerevisiae deletion strains, locus YPL241C, strain CIN2, hits give low values 1.02 | S. cerevisiae deletion strains, locus YPR119W, strain clb2, hits give low values 1.01 | S. cerevisiae deletion strains, locus YPR141C, strain kar3, hits give low values 1.01 | S. cerevisiae deletion strains, locus YPR163C, strain tif3, hits give low values 1.01 | S. cerevisiae deletion strains, locus YPR167C, strain met16, hits give low values 1.02 | S. cerevisiae deletion strains, strain wtn01, hits give low values 0.997 | S. cerevisiae strains, strain wild type, hits give low values 1.02
